Measured values from PubChem BioAssay (NCATS).
Records with an inconclusive call do not appear. Unmarked numbers belong to inactive results. The source made the active and inactive calls. Calls follow the shape of the dose curve; as a rule, active = well fitted cell-killing curve with a large enough effect; inconclusive = small, poorly fitted or top-dose-only effect, or effect the other way; inactive = flat fitted curve, though single readings scatter.

Test system: HeLa
Test: Primary qHTS to identify gynecologic anti-cancer compounds using libraries of approved drugs and bioactive compounds (AID 1345084); also: nearly all actives have a fitted effect of over 55% in size
Settings: Gynecologic cancer cell panel viability, ATPlite luminescence, 48 h; series mostly up to 57.5 µM; activity change, negative = cytotoxicity: at the top concentration
Excerpt: National Center for Advancing Translational Sciences [NCATS] Assay Overview: Chemotherapeutic drug responses vary from cancer to cancer and from patient to patient. These variations could be caused by a number of factors including patient genomic background, tumor mutations, tumor heterogeneity, and aspects of drug treatment. Chemotherapeutic drug resistance is also a common issue and can lead to ineffective treatment and patient death. Here we have profiled the cell killing effects of thousands of compounds to characterize the responses in three gynecological cancers, identify cancer-selective compounds, and understand the diversity of responses to these compounds from pan-cancer suppressors to single cell line selective compounds. In this assay, we screened a 7,914 compound drug library that included approved drug and bioactive compounds in six ovarian, three cervical, and […] placental cancer cell lines using the ATPlite assay for cell viability. […] The cervical cancer cell lines included HeLa, Ca Ski, and C-33 A. The placental cancer cell lines included JEG-3. HEK 293T cells were used as the control cell line to determine the selectivity index. ATPlite is a luminescence based assay reliant on the conversion of a luciferase substrate to light in the presence of ATP. As a cytotoxic compound will suppress growth and decrease the number of cells, the concentration of ATP will decrease, and less light signal will be detected in the well.
Assay Protocol Summary: 1,000 cells in 4 uL of media were dispensed into white, solid bottom 1536-well plates using a Multidrop Combi (Thermo Scientific). The Assay plates were incubated for 16 hours at 37 C with 5% CO2 in assay plates, followed by the addition of 23 nL of DMSO or drug dissolved in DMSO. Each compound was assayed in five concentrations (0.092, 0.46, 2.3, 11.5, and 57.5 uM), using the automated Wako 1536 Pin Tool workstation and incubated at 37 C with 5% CO2 48 hours. 4 uL of ATPlite, the ATP monitoring reagent, was then added to the each well of the assay plates using the Multidrop Combi reagent dispenser followed by incubation for 15 minutes at room temperature. The resulting luminescence was measured using the ViewLux plate reader.
% is scaled to controls: 0 for no effect and ±100 for the full control effect; potency is read from the fitted curve at half-maximal effect.

SMILES	Potency	activity change, negative = cytotoxicity
COC(=O)Nc1nc2ccc(S(=O)c3ccccc3)cc2[nH]1 (stereo not given)	2820 nM (active)	
COc1nc(N)nc2c1ncn2[C@@H]1O[C@H](CO)[C@@H](O)[C@@H]1O		-4.39%
CN1CCN(c2c(F)cc3c(=O)c(C(=O)O)cn(CCF)c3c2F)CC1		10.9%
Cc1cccc(N(C)C(=S)Oc2ccc3ccccc3c2)c1		0.301%
CC(=O)CC(c1ccccc1)c1c(O)c2ccccc2oc1=O (stereo not given)		4.21%
CCn1cc(C(=O)O)c(=O)c2cc(F)c(N3CCNCC3)cc21		4.83%
Nc1nc(=S)c2[nH]cnc2[nH]1	1410 nM (active)	
COc1cccc(N(C)C(=S)Oc2ccc3c(c2)CCCC3)n1		-4.57%
CCCN[C@H]1CCc2nc(N)sc2C1		6.04%
O[C@@H](CNC[C@H](O)[C@H]1CCc2cc(F)ccc2O1)[C@@H]1CCc2cc(F)ccc2O1		-24.3%
COc1c(N2CCNC(C)C2)c(F)cc2c(=O)c(C(=O)O)cn(C3CC3)c12 (stereo not given)		-1.92%
CNC1CCCN(c2c(F)cc3c(=O)c(C(=O)O)cn(C4CC4)c3c2OC)C1 (stereo not given)		-9%
COc1ccc2c(c1)c(CC(=O)OCC(=O)O)c(C)n2C(=O)c1ccc(Cl)cc1		8.53%
CCCc1nc(C)c2c(=O)[nH]c(-c3cc(S(=O)(=O)N4CCN(CC)CC4)ccc3OCC)nn12		10.8%
O=c1cc(O)c(Cl)c[nH]1		-1.05%
CC(C)(Sc1cc(C(C)(C)C)c(O)c(C(C)(C)C)c1)Sc1cc(C(C)(C)C)c(O)c(C(C)(C)C)c1		-9.3%
COC(=O)Nc1nc2ccc(C(=O)c3ccccc3)cc2[nH]1	1000 nM (active)	
CC1=CC(=O)c2ccccc2C1=O		-3.37%
O=c1oc2c(O)c(O)cc3c(=O)oc4c(O)c(O)cc1c4c23		8.26% [at 25.3 µM]
OC(Cn1cncn1)(Cn1cncn1)c1ccc(F)cc1F		2.6%

SMILES	Potency	activity change, negative = cytotoxicity
COc1ccccc1OCC(O)COC(N)=O (stereo not given)		-1.05%
Cc1oc(=O)oc1CN1CCN(c2cc3c(cc2F)c(=O)c(C(=O)O)c2n3C(C)S2)CC1 (stereo not given)		2.3%
CN1CCCC(n2nc(Cc3ccc(Cl)cc3)c3ccccc3c2=O)CC1 (stereo not given)		-3.65%
COc1cc2c(Nc3ccc(Br)cc3F)ncnc2cc1OCC1CCN(C)CC1		9.22%
CC1=NN(c2ccccc2)C(=O)C1	inactive	
NC(N)=NC(N)=NCCc1ccccc1		-17.2%
CC(N)C12CC3CC(CC(C3)C1)C2 (stereo not given)		-3.74%
CN(C)c1ccc(C(=C2C=CC(=[N+](C)C)C=C2)c2ccc(N(C)C)cc2)cc1	2000 nM (active)	
CCC(=O)O[C@]1(C(=O)CCl)[C@@H](C)C[C@H]2[C@@H]3CCC4=CC(=O)C=C[C@]4(C)[C@@]3(F)[C@@H](O)C[C@@]21C		-5.15%
CCCCCCNC(=O)n1cc(F)c(=O)[nH]c1=O		-16.6%
C#CCN[C@@H]1CCc2ccccc21		-2.9%
CC(C)(C#N)c1cc(Cn2cncn2)cc(C(C)(C)C#N)c1		12.2%
COc1ncnc(NS(=O)(=O)c2ccc(N)cc2)c1OC		13.7%
CC[C@H](NC(C)C)[C@H](O)c1ccc(O)c2[nH]c(=O)ccc12		-1.29%
Nc1[nH]c(=O)ncc1F		7.9%
Cn1c(=O)c2c(ncn2CC(O)CO)n(C)c1=O (stereo not given)		4.59%
C[C@@H]1C[C@H]2[C@@H]3CCC4=CC(=O)C=C[C@]4(C)[C@@]3(Cl)[C@@H](O)C[C@]2(C)[C@@]1(OC(=O)c1ccco1)C(=O)CCl		-10.7%
COc1cc(NS(=O)(=O)c2ccc(N)cc2)nc(OC)n1		12.1%
CC(C(=O)O)c1ccc2c(c1)CC(=O)c1ccccc1S2 (stereo not given)	inactive	
CN(C)CCc1c[nH]c2ccc(CS(=O)(=O)N3CCCC3)cc12		-2.43%
